# Results taken from PubChem BioAssay AID651636 (Sanford-Burnham Center for Chemical Genomics, 2012).
# Screen size: about 360,000 compounds; about 3,000 (0.83%) were called active. This excerpt belongs to a sample that is enriched for actives. Values without a mark were called inactive. Rule as the data show it: active = inhibition above about 38%; inactive = the rest.
# Target: G-protein coupled receptor 183 (Homo sapiens) (UniProt P32249)
# Assay: blockers of oxysterol-driven EBI2 arrestin signaling – cell-based, luminescence, 7a,25-OHC stimulation, uHTS, primary screen (AID 651636);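 also: enzyme fragment complementation signal reports receptor beta-arrestin coupling in cells; 0% = agonist plus DMSO wells and 100% = wells without agonist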
# Conditions: EBI2 beta-arrestin recruitment, 7a,25-OHC stimulated, at 5 µM, stronger effect = higher value
# Sequence of G-protein coupled receptor 183 (Homo sapiens) (P32249 whole entry, looked up, the tested form may be a part): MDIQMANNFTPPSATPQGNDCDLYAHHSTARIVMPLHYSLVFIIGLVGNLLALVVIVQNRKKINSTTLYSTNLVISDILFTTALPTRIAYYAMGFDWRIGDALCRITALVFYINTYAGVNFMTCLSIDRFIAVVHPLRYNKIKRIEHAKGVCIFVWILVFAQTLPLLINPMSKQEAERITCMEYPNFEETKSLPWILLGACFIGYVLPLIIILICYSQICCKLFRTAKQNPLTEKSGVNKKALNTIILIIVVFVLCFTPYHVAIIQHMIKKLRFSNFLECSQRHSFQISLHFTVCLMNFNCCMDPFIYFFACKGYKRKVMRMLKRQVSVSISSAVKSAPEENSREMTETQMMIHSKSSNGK
row,Structure (SMILES),inhibition
1,O=C(CN1CCN(c2ccc(Cl)cc2)CC1)c1ccccc1,2.55%
2,O=C(Nc1ccc(S(=O)(=O)N2CCCCC2)cc1)C1CCN(C(=O)c2ccc(F)cc2)CC1,17%
3,Cc1ccccc1C(=O)NCC(c1ccco1)N1CCc2ccccc21 (stereo unspecified),6.76%
4,COc1ccccc1CNC(=O)C1Cc2ccccc2C(=O)O1 (stereo unspecified),-4.46%
5,COc1ccccc1CC1(C)C(=O)Nc2ccc(OC(F)(F)F)cc21 (stereo unspecified),3.59%
6,Cc1noc(C)c1-c1ccc(C(=O)NCc2ccncc2)c2occc12,-22.7%
7,COC(=O)[C@H](Cc1ccccc1)NC(=O)[C@@H]1C[C@H]1[C@@H](NC(=O)OCc1ccccc1)c1ccccc1,16.3%
8,CCC(C)(C)NC(=O)c1cc([N+](=O)[O-])ccc1N1CCCCC1,79.2% (active)
9,CC1(C)NC(=O)N(CC(=O)Nc2ccc(-c3ccccc3)cc2)C1=O,-7.07%
10,Cc1ccc(N2CC(C(=O)Nc3ccc(S(=O)(=O)N4CCCC4)cc3)CC2=O)cc1C (stereo unspecified),45.4% (active)
11,CCCn1c(NC(=O)C23CC4CC(CC(O)(C4)C2)C3)nc2ccccc21,-9.2%
12,COc1cccc(NC(=O)CS(=O)(=O)c2cn(CC(=O)N3CCOCC3)c3ccccc23)c1,3.35%
13,COC(=O)c1ccc(COC(=O)c2cnc(Cl)c(Cl)c2)cc1,4.66%
14,CCOC(=O)/C=C/CN(C(=O)OC(C)(C)C)S(=O)(=O)N1CC=CC1,0.259%
15,CC(=O)N1c2ccc(S(=O)(=O)NCCC(=O)N(C)C3CCCCC3)cc2CC1C (stereo unspecified),-4.73%
16,NC(=O)C1(N2CCCCC2)CCN(C2CC(=O)N(Cc3ccc(N4CCCC4=O)cc3)C2=O)CC1 (stereo unspecified),-18.3%
17,COc1ccc(/C=C/C(=O)NC(=S)N2CCCC(C(N)=O)C2)cc1 (stereo unspecified),-8.77%
18,COc1cccc(C2=CC(=O)C[C@H](c3ccc(OC)c(OC)c3)C2)c1,10.2%
19,COc1ccccc1N1CCN(C(=O)Cn2nnc(-c3cccs3)n2)CC1,-14.3%
20,CC1CN(C(=S)Nc2cccc(F)c2)CC(C)O1 (stereo unspecified),-5.04%
21,CCN(C(=O)CSc1ncnc2sccc12)c1c(N)n(Cc2ccccc2)c(=O)[nH]c1=O,-7.44%
22,CC(CNc1ccc([N+](=O)[O-])cc1)NC(=O)c1ccccc1Br (stereo unspecified),28.5%

row,Structure (SMILES),inhibition
1,Cc1c(C(=O)N2CCN(c3ccc(F)cc3)CC2)oc2c1C(=O)CCC2,-8.48%
2,Cc1nc2ccc(C(=O)N3CCN(c4ccccc4)CC3)cc2s1,65.3% (active)
3,CC(=O)Nc1ccc(SCC(=O)Nc2ccccc2Oc2ccccc2)cc1,6.4%
4,Cc1cccc(OCC(O)CN2CCN(S(=O)(=O)c3ccc(C)cc3C)CC2)c1 (stereo unspecified),54.6% (active)
5,Cc1cc(C)nc(/N=C2\NC(=O)CC(C(=O)O)N2c2ccc(Cl)cc2Cl)n1 (stereo unspecified),-2.42%
6,COc1ccc(-c2cc(NC=O)c3ncc(-c4cc(OC)c(OC)c(OC)c4)n3c2)c(OC)c1,15.5%
7,O=C(COc1nsnc1N1CCOCC1)Nc1ccccc1Cl,-1.57%
8,COc1ccc(C(C(=O)NC2CCCCC2)N(C(=O)c2snc(C(N)=O)c2N)c2ccccc2OC)cc1 (stereo unspecified),48.7% (active)
9,O=C(NCCN1C(=O)S/C(=C\c2cccnc2)C1=O)c1ccc(S(=O)(=O)N2CCCC2)cc1,-1.14%
10,FC(F)(F)c1cccc(-c2nc3ccccc3n2C(c2ccccc2)c2nc3ccccc3[nH]2)c1 (stereo unspecified),8.62%
11,Cc1ccc(S(=O)(=O)N2[C@@H](c3cccc4ccccc34)C(C(=O)O)=C[C@H]2C(C)(C)C)cc1,-1.04%
12,O=C(NNC(=O)c1ccc2ccccc2c1)c1ccc(Cl)cc1,60.9% (active)
13,Cc1ccc(S(=O)(=O)NCC(=O)N(CC(=O)NC2CCCCC2)Cc2ccco2)cc1,-11.2%
14,O=C(CSCc1ccc([N+](=O)[O-])cc1)NCCSCc1ccccc1,3.17%
15,COc1ccc(Nc2ncc(C(=O)N3CCN(c4ccccc4OC)CC3)c3ccccc23)cc1,-13.1%
16,CC(=O)NC1=NN(C(C)=O)C(C)(CCS(=O)(=O)c2ccc(Cl)c(Cl)c2)S1 (stereo unspecified),-4.01%
17,Cc1cc2nc3n(c2cc1C)CC1CC(C(=O)NCCC(C)C)N(C)C31 (stereo unspecified),6.24%
18,C/C(Cl)=C\Cn1c(Nc2cccc(C)c2)nc2c1c(=O)n(C)c(=O)n2C,22.8%
19,C/C=C/C=C/C(=O)OCC(=O)Nc1ccc(Cl)cc1,1.78%
20,CCCCC(=O)N(C)c1c(CC)nc2c(OCc3ccc(S(C)(=O)=O)cc3)cccn12,-7.39%
21,COc1ccc(/C=C/C(=O)c2ccc(OC)cc2O)cc1,73.8% (active)
22,O=C(CC1SCCNC1=O)Nc1ccc(Cl)cc1 (stereo unspecified),0.627%

row,Structure (SMILES),inhibition
1,CCCC(c1nnnn1C(C)(C)C)N1CCN(Cc2ccccc2)CC1 (stereo unspecified),12.5%
2,CCCS(=O)(=O)NC(=O)C1(C)CCCN(C(=O)c2cc(C)on2)C1 (stereo unspecified),-3.5%
3,O=C(c1cc2cc(F)ccc2[nH]1)N1CCN(c2ccc(F)cc2)CC1,71.3% (active)
4,Cc1ccc(C(=O)O)cc1S(=O)(=O)NCC1CCCO1 (stereo unspecified),-0.989%
5,COc1ccc(-c2cn(-c3ccc(OC)cc3)c(=S)[nH]2)cc1,86.5% (active)
6,Cc1ccc(NC(=O)C2CC(=O)N(c3ccc4c(c3)OCCO4)C2)cc1S(=O)(=O)N1CCCCCC1 (stereo unspecified),14.6%
7,O=C(CSc1ccc(Cl)cc1)NC1CC1,-0.473%
8,CC(=O)Nc1ccc(CNc2nc(NCCN(C)C)nc3cc(-c4ccccc4)sc23)cc1,0.94%
9,Cc1ccc(O/C=C2\OC(=O)c3ccccc32)cc1,55.5% (active)
10,COc1cc2c(cc1OC)CC1(CCCCC1)N=C2,7.31%
11,CCOC(=O)N1CCN(C(=O)CSc2ccc(Cl)cc2)CC1,84.7% (active)
12,O=C(c1ccc(OC2CCN(C(=O)c3cccnc3)CC2)cc1)N1CCCCCC1,-4.37%
13,Cc1cc(Cl)c2oc(C(=O)NC(C)c3ccncn3)c(C)c2c1 (stereo unspecified),-2.48%
14,CCOC(=O)C1CCN(C(=O)COc2cc(C)c(Br)c(C)c2)CC1,74.6% (active)
15,O=C(CC(c1ccccc1)c1ccccc1)NCC(O)c1ccc([N+](=O)[O-])cc1 (stereo unspecified),68.3% (active)
16,COc1ccc(N2C(=O)C(O)C2c2ccc(C)cc2)cc1 (stereo unspecified),-10.7%
17,CC1CC(C)CN(CCCNC(=O)Cn2ncc3c([nH]c4ccccc43)c2=O)C1 (stereo unspecified),5.19%
18,CCc1nc2ccc(C(=O)N3CCN(c4cccc(Cl)c4)CC3)cc2nc1CC,-4.92%
19,COc1ccc(NC(=O)C[C@H]2C(=O)N(CCc3ccccc3)C[C@@H]2C)cc1,2.26%
20,Fc1ccccc1/C=N/Nc1cc(N2CCCCC2)ncn1,53.8% (active)
21,COc1ccc(-n2c(Cc3cccn3C)nnc2SCC(=O)Nc2cc(C)cc(C)c2)cc1,49.5% (active)
22,CCC(C(=O)OC)n1cnc2c(oc3ccccc32)c1=O (stereo unspecified),3.69%
